Compound activity: PubChem BioAssay, National Center for Advancing Translational Sciences (NCATS)
Rows were chosen to be rich in hits. Some 20% of all compounds tested hit in one or more screens of this group.
Shiga toxin inh = blocks Shiga toxin action in Vero cells; Vero cells, Shiga toxin protein synthesis inhibition reporter; 290,000 tested, 9.2% active; inhibition, % at 38.7 µM; in the data active = inhibition mostly above about 28%, no sharp cut-off; inactive = mostly below about 43%; also: 0% is about no effect
Cycloheximide cs = counter-screen hit for Shiga toxin inhibitors, cycloheximide | cell reporter, cycloheximide protein synthesis inhibition counterscreen | max response, % | 300,000 tested, 12% active; in the data active = max response mostly above about 13%, no sharp cut-off; inactive = mostly below about 14%; also: read at 38.3 µM for the half of the compounds with a filed dose; 0% is about no effect
Pf growth 48h = inhibits P. falciparum growth in the first generation, 48 h; Potency, µM (doses to about 28.7 µM), inactives show at the highest dose activity change, negative = inhibition, actives largely listed as inhibitors; P. falciparum luciferase growth in erythrocytes, 48 h; 310,000 tested, 5.9% active; AID 504832; also: potency is read from the fitted curve at half-maximal effect; % is scaled to controls: 0 for no effect and ±100 for the full control effect
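First compound was added to culture medium, then infected red cells at 0.1% parasitemia and 2% hematocrit (final). After incubation at 37 C under 5% CO2, luciferase detection reagent was dispensed and light output recorded.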
Pf growth 96h = inhibits malaria parasite growth, 96 h; P. falciparum luciferase reporter growth, 96 h; Potency, µM (doses to about 28.7 µM), without a hit: at the highest dose activity change, negative = inhibition, hits mostly inhibitors; 320,000 tested, 6.9% active; AID 504834; also: potency is read from the fitted curve at half-maximal effect; % is scaled to controls: 0 for no effect and ±100 for the full control effect
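Infected RBCs, 2% Hct / 0.05% parasitemia final; luciferase-reporter P. falciparum; cpd 96 h, 37 C, 5% CO2; luciferase detection reagent; luminescence.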
HCMV inh = human cytomegalovirus inhibition; activity change, negative = inhibition, % at 57.5 µM; 410,000 tested, 4.5% active; HFF cells, HCMV-luciferase reporter, 72 h; active compounds read low; AID 1259415; in the data active = activity change below about -60%; inconclusive = no clear call, values can overlap the other calls; inactive = above about -39%; also: % is scaled to controls: 0 for no effect and ±100 for the full control effect
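Inhibition of viral replication was scored as loss of reporter luminescence in HFFs infected with HCMV-luciferase (MOI 1 PFU/cell) for 72 h; compounds tested at 2 doses, normalized to buffer and Salinomycin controls.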
* hit, by the source's call; [ ] = dose if it differs, or a comment. Unless noted, calls follow the shape of the dose curve; as a rule, active = well fitted inhibition curve with a large enough effect; inconclusive = small, poorly fitted or top-dose-only effect, or another doubt; inactive = no such curve, though single readings can be large or run the other way.

COc1ccc(/C=N/OCC(=O)Nc2cc(C)on2)cc1OC was read as Shiga toxin inh -5.2, Cycloheximide cs 5.9, Pf growth 48h 6.7%, Pf growth 96h 13.2% and HCMV inh -8.7.
For O=C(Nc1ccc2oc(-c3ccc4ccccc4c3)nc2c1)c1cc(Br)ccc1Cl the results were HCMV inh 52.1.
Screening OCC1CCCN(C(=S)NCCc2ccccc2)C1 (centres undefined) returned Shiga toxin inh 35.7, Cycloheximide cs 32.7*, Pf growth 48h 87.9%, Pf growth 96h 479.9% and HCMV inh 100.8.
Screening Cc1ccc(CS(=O)(=O)c2ncn[nH]2)cc1 returned Shiga toxin inh -4.9, Cycloheximide cs -1.4, Pf growth 48h 7.0%, Pf growth 96h 21.7% and HCMV inh -30.7.
Screening COc1ccc(CCNC(=O)CCCN2C(=O)c3ccccc3C2=O)cc1 returned Shiga toxin inh 14.8, Cycloheximide cs 6.0, Pf growth 48h -3.2%, Pf growth 96h 0.0% and HCMV inh -81.4*.
For Cc1ccc(-c2nnc(SCC#CCOC(=O)c3cccs3)o2)cc1 the results were Shiga toxin inh 39.0, Cycloheximide cs 8.6*, Pf growth 48h 44.3% and HCMV inh 66.8.
COc1cc(NC(=O)c2ccc3nsnc3c2)cc(OC)c1OC was read as Shiga toxin inh -2.0, Cycloheximide cs -1.2, Pf growth 48h 17.8%, Pf growth 96h -15.5% and HCMV inh -13.6.
For CNc1sc(C(=O)c2ccccc2F)c(N)c1-c1nc2ccccc2s1 the results were Shiga toxin inh 63.6*, Cycloheximide cs 19.4*, Pf growth 96h inconclusive and HCMV inh 33.4.
Screening CC(=O)Nc1ccccc1C(=O)C(=O)Nc1ccccc1 returned Shiga toxin inh 41.2, Cycloheximide cs 11.0, Pf growth 48h 64.4%, Pf growth 96h 7.38µM* and HCMV inh 2.0.
For CCN(c1ccccc1)S(=O)(=O)c1cc(C(=O)Nc2cccc(Cl)c2)ccc1F the results were Shiga toxin inh -15.3, Cycloheximide cs 13.1, Pf growth 48h inconclusive, Pf growth 96h inconclusive and HCMV inh -95.4*.
Screening Cc1cc(C)c(OCC(=O)N(Cc2ccc(N(C)C)cc2)Cc2ccco2)c(C)c1 returned HCMV inh 34.1.
For CCOC(=O)Cc1nn(C)c(=O)c2ccccc12 the results were Shiga toxin inh -8.1, Cycloheximide cs 0.9, Pf growth 48h 9.5%, Pf growth 96h 5.22µM* and HCMV inh 43.6.
`O=C(CN(C(=O)c1ccc(Cl)cc1Cl)N1C(=O)C2C3C=CC(C3)C2C1=O)c1ccc(F)cc1` (centres undefined) gave HCMV inh 44.6.
O=C1CCCc2nc(N3CCN(C(=O)c4ccco4)CC3)ncc21 was read as Shiga toxin inh 25.1*, Cycloheximide cs 19.5*, Pf growth 48h 126.3%, Pf growth 96h 9.28µM* and HCMV inh 79.2.
`CCn1cc(SCC(=O)N2CCOCC2)c2ccccc21` gave Shiga toxin inh 68.0*, Cycloheximide cs 30.1*, Pf growth 48h 62.4%, Pf growth 96h 34.1% and HCMV inh 62.8.
`COc1ccc(CCNC(=O)c2nn(-c3ccc(C)cc3)c(=O)c3c2c2ccccc2n3C)cc1OC` gave HCMV inh 11.2.
For CCC(C)C1NC(=O)C2CCCN2C(=O)C(CC(C)C)OC(=O)CCNC(=O)C(C)N(C)C(=O)C(C(C)C)N(C)C1=O (centres undefined) the results were HCMV inh -86.8*.
Screening COc1cccc(NCc2cc(=O)oc3cc(-c4ccccc4)c(O)cc23)c1 returned Shiga toxin inh 61.6*, Cycloheximide cs 26.8*, Pf growth 48h inconclusive, Pf growth 96h inconclusive and HCMV inh 52.3.
Cc1csc(NC(=O)c2cc3c(s2)CCCCC3)n1 was read as Shiga toxin inh 1.7, Cycloheximide cs 14.8*, Pf growth 48h -77.2% and HCMV inh inconclusive.
`CCCCNC(=O)c1ccccc1SCC(=O)NC1CCCCCCC1` gave Pf growth 48h inconclusive, Pf growth 96h -24.2% and HCMV inh -16.8.
CSCCC(NC(=O)c1ccccc1)C(=O)NCCc1ccc2c(c1)OCCO2 (centres undefined) was read as Pf growth 48h inconclusive, Pf growth 96h -29.8% and HCMV inh 0.1.
For CC(=O)Nc1sc2c(c1C#N)CCCCC2 the results were Shiga toxin inh 21.1, Cycloheximide cs 18.3*, Pf growth 48h inconclusive and HCMV inh 52.8.
CCSc1nc2sc3c(c2c(=O)n1C1CCCCC1)CCN(C)C3 was read as Shiga toxin inh -6.4, Cycloheximide cs -2.2, Pf growth 48h 1.31µM*, Pf growth 96h -4.8%[5.75 µM] and HCMV inh 37.8.
`Cc1ccc(COc2ccc(CNCCCN3CCCCCC3=O)cc2)cc1` gave Shiga toxin inh 70.2*, Cycloheximide cs 25.7*, Pf growth 48h inconclusive, Pf growth 96h 0.2% and HCMV inh -39.9.
`CC(C)Cn1cc(C(=O)NC2CCN(Cc3ccccc3)CC2)c2c3ccccc3n(C)c2c1=O` gave Shiga toxin inh -16.0, Cycloheximide cs -2.0, Pf growth 48h 2.62µM*, Pf growth 96h inconclusive and HCMV inh -6.7.
For CCOc1ccc(CNC(=O)C(CC)n2nc(C)n3c(cc4occc43)c2=O)cc1OC (centres undefined) the results were Shiga toxin inh -11.3, Cycloheximide cs -2.6, Pf growth 48h 0.0%, Pf growth 96h inconclusive and HCMV inh 43.5.
C/C(=N\NC(=O)c1ccc([N+](=O)[O-])cc1Cl)c1ccccc1 was read as Shiga toxin inh 55.9*, Cycloheximide cs 32.3*, Pf growth 48h 0.0%, Pf growth 96h 38.9% and HCMV inh 149.2.
For O=C(CCN1C(=O)c2ccccc2C1=O)Oc1ccc2ccccc2c1 the results were Shiga toxin inh -9.7, Cycloheximide cs -6.7, Pf growth 48h 0.2%, Pf growth 96h 0.1% and HCMV inh 46.3.
Cc1cn([C@H](C(=O)NCCCCCCCCCCC(=O)N2CCN(C(=O)OC(C)(C)C)CC2)[C@@H](C)O)nn1 was read as Pf growth 48h 10.4µM*, Pf growth 96h 9.28µM* and HCMV inh -33.6.
Screening CCOC(=O)c1cc(-c2ccc(C)cc2)n(CC(=O)Nc2ccc(OC)c(Cl)c2)c1C returned HCMV inh -91.4*.
O=C(CSc1nc2ccccc2c2c1CCCC2)N1CCOCC1 was read as Shiga toxin inh -3.8, Cycloheximide cs -7.8, Pf growth 48h 2.8%, Pf growth 96h 9.28µM* and HCMV inh -34.6.
COc1ccc(NC(=O)Cn2cnc3ccc(S(=O)(=O)N4CCC(C)CC4)cc3c2=O)c(OC)c1 was read as HCMV inh 14.0.
For Cc1noc(C)c1S(=O)(=O)NC(=O)C1(C)CCN1C(=O)C1(c2ccc(Cl)cc2)CCC1 (centres undefined) the results were HCMV inh -20.7.
